Shiga toxin inh = A qHTS for Small Molecule Inhibitors of Shiga Toxin | Vero cells, Shiga toxin protein synthesis inhibition reporter | inhibition, % at 38.7 µM | 290,000 tested, 9.2% active | AID 2315, 2010; in the data active = inhibition mostly above about 28%, no sharp cut-off; inactive = mostly below about 43%
Pf growth 96h = Primary qHTS for delayed death inhibitors of the malarial parasite plastid, 96 hour incubation | P. falciparum luciferase reporter growth, 96 h | 320,000 tested, 6.9% active | Potency, µM (highest dose often 28.7 µM), hits mostly inhibitors
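Parasite growth measured via integrated firefly luciferase reporter in P. falciparum. Infected erythrocytes at 2% hematocrit, 0.05% parasitemia final were treated 96 hours at 37 C under 5% CO2, and luminescence was read.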
CHX counter = Cycloheximide Counterscreen for Small Molecule Inhibitors of Shiga Toxin; cell reporter, cycloheximide protein synthesis inhibition counterscreen; max response, %; 300,000 tested, 12% active; AID 2314, 2010; in the data active = max response mostly above about 13%, no sharp cut-off; inactive = mostly below about 14%; also: read at 38.3 µM for the half of the compounds with a filed dose
MARV entry inh = qHTS for inhibitors of binding or entry into cells for Marburg Virus; Marburg virus pseudotyped entry inhibition, cell reporter; Potency, µM (titrated, usually from 37.8 µM), most hits filed as inhibitors; 300,000 tested, 1.8% active; calls by dose curve; tested in HEK293 cells
Pf growth 48h = Primary qHTS for delayed death inhibitors of the malarial parasite plastid, 48 hour incubation. 310,000 tested, 5.9% active. P. falciparum luciferase growth in erythrocytes, 48 h. Potency, µM (doses to about 28.7 µM), usual class: inhibitors. AID 504832, 2011
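Luciferase-expressing parasites in RBCs, 2% Hct / 0.1% parasitemia final; RPMI 1640 + 0.5% Albumax; 37 C, 5% CO2, one generation; luminescence read-out, lower signal = inhibition.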
LASV entry inh = qHTS for Inhibitors of binding or entry into cells for Lassa Virus; AID 540256, 2011; Lassa virus pseudotype entry inhibition, cell reporter; 300,000 tested, 1.2% active; Potency, µM (top dose mostly 37.9 µM), usual class: inhibitors; calls by dose curve; tested in HEK293 cells; also: nearly all actives have a fitted effect of over 50% in size
Large screens that a line does not name were inactive. This is a sample that favours compounds with a hit; in the whole collection about 19% have one here. Unless noted, calls follow the shape of the dose curve; as a rule, active = well fitted inhibition curve with a large enough effect; inconclusive = small, poorly fitted or top-dose-only effect, or another doubt; inactive = no such curve, though single readings can be large or run the other way.

COC(=O)c1ccc(NC(=O)C[n+]2ccccc2C)cc1	none (no result: MARV entry inh, LASV entry inh)
CCOc1ccc(Cc2nc(-c3nonc3N)no2)cc1OCC	Pf growth 96h 1.5µM
O=C(Nc1nc2n(n1)C(c1ccccc1)C=C(c1ccccc1)N2)c1ccco1 (centres undefined)	Pf growth 96h inconclusive, Pf growth 48h 8.3µM
N#CC12CCCCC1CC1CCCCC1(C#N)N2CCO (centres undefined)	none
CCCCC(=O)N/N=C/c1ccc(Sc2cccc3cccnc23)o1	Pf growth 96h 4.1µM, CHX counter 39, LASV entry inh inconclusive
Nc1c(C(O)(C(F)(F)F)C(F)(F)F)cc(C(O)(C(F)(F)F)C(F)(F)F)c2ccccc12	Pf growth 96h inconclusive, MARV entry inh 11.2µM, Pf growth 48h 9.28µM, LASV entry inh 22.4µM
COc1ccc(/C=N/Nc2nccnc2Cl)c(OC)c1	Shiga toxin inh 78, CHX counter 29, LASV entry inh inconclusive
CCC1S/C(=N/N=C/c2cccs2)NC1=O (centres undefined)	Pf growth 96h inconclusive
COc1ccccc1NC(=O)C(NC(=O)c1ccc(C)cc1)c1ccccc1 (centres undefined)	MARV entry inh inconclusive, LASV entry inh inconclusive
O=C(Nc1ccccc1O)c1c(O)c2c([nH]c1=O)CCCC2	Shiga toxin inh 116, CHX counter 40, MARV entry inh inconclusive, LASV entry inh inconclusive
C/C(CC(=O)Nc1ccc(OCc2ccccc2)cc1)=N\NC(=O)C(=O)Nc1ccccc1C	Shiga toxin inh 65, Pf growth 96h inconclusive, CHX counter 26, Pf growth 48h inconclusive
Nc1nnnn1/N=C/c1cccc(O)c1	none
COc1ccc(C)cc1COC(=O)c1[nH]c(C)c(C(C)=O)c1C	Pf growth 96h 12µM, MARV entry inh inconclusive, Pf growth 48h inconclusive, LASV entry inh inconclusive
COc1ccc(Nc2nc(N3CCCCC3)nc(N3CCCCC3)n2)c(OC)c1	none
O=C(CCn1cnc(-c2ccccc2)c1-c1ccccc1)N/N=C/c1ccc(O)cc1	MARV entry inh inconclusive, LASV entry inh inconclusive
Cc1cc(Cl)ccc1OCC(=O)OCC(=O)Nc1cccnc1Cl	none (no result: Shiga toxin inh, CHX counter, MARV entry inh, LASV entry inh)
O=C(CSc1nc2ccccc2[nH]1)Nc1ccccc1N1CCOCC1	MARV entry inh 8.9µM (no result: Pf growth 96h)
Cc1ccc(CNC(=O)/C=C/c2cccs2)cc1	Shiga toxin inh 78, CHX counter 27
O=C(C[n+]1cc(-c2ccc(Cl)cc2)n2c1CCC2)Nc1nc(-c2ccccc2)cs1	Pf growth 96h inconclusive, Pf growth 48h inconclusive (no result: MARV entry inh, LASV entry inh)
O=C(NCc1ccccc1)c1onc(CSc2ccccn2)c1C(=O)NCc1ccccc1	none (no result: MARV entry inh, LASV entry inh)
CC(=O)c1c(C)[nH]c(C(=O)OCc2ccc(Br)cc2)c1C	Shiga toxin inh 69, CHX counter 45, MARV entry inh inconclusive
NS(=O)(=O)c1ccc(CCNCc2ccccc2OCc2ccc(Cl)cc2)cc1	Pf growth 96h inconclusive, MARV entry inh inconclusive, Pf growth 48h 10µM, LASV entry inh inconclusive (no result: Shiga toxin inh)
CCOc1ccccc1OCCCOc1ccc(C)cc1Br	Shiga toxin inh 70, CHX counter 41
CC(C)c1ccc(NS(=O)(=O)c2ccc3[nH]cc(C(=O)N4CCCC4)c(=O)c3c2)cc1	LASV entry inh inconclusive (no result: Shiga toxin inh, Pf growth 96h, CHX counter, Pf growth 48h)
CCN(CC)S(=O)(=O)c1ccc(N2CCOCC2)c(NC(=O)Cc2cccc3ccccc23)c1	Pf growth 96h 3.7µM, MARV entry inh inconclusive, Pf growth 48h 13.1µM, LASV entry inh inconclusive
COc1cccc(NC(=O)CN2C(=O)COc3ccc(C)cc32)c1	MARV entry inh inconclusive
C=CCCN(C(CC(C)C)C(=O)OC)S(=O)(=O)c1cc(Br)ccc1Br (centres undefined)	Pf growth 96h inconclusive, Pf growth 48h inconclusive (no result: MARV entry inh, LASV entry inh)
CC1CN(CC(=O)Nc2cc(S(=O)(=O)N3CCCC3)ccc2Cl)CC(C)O1 (centres undefined)	Pf growth 96h inconclusive (no result: MARV entry inh, LASV entry inh)
O=S(=O)(NCCc1ccccc1)c1cccs1	none
Cc1cccn2c(CNCCc3ccccn3)c(C(=O)N3CCOCC3)nc12	Pf growth 96h 13µM, Pf growth 48h inconclusive (no result: MARV entry inh, LASV entry inh)
Cc1cc(C)n2nc(C(=O)Nc3ccc4c(c3)OCO4)cc2n1	Shiga toxin inh 70, CHX counter 34, LASV entry inh inconclusive (no result: Pf growth 48h)
Cc1sc2ncn(CC(=O)N3CCN(c4ccccc4F)CC3)c(=O)c2c1S(=O)(=O)N1CCOCC1	none
O=C(NCC1CCCO1)c1csc2c1CCCCC2 (centres undefined)	MARV entry inh inconclusive (no result: Pf growth 96h)
COc1cc(/C=C(/C#N)c2ccc(F)cc2)ccc1Oc1ccc([N+](=O)[O-])cn1	MARV entry inh inconclusive, Pf growth 48h 4.65µM, LASV entry inh inconclusive
Cc1ccc(CNc2ccc3c(c2)nc(C)n3C)cc1	Pf growth 96h inconclusive, CHX counter 30, MARV entry inh inconclusive, LASV entry inh inconclusive (no result: Shiga toxin inh)
COCCn1c(N)c(C(=O)NCC2CCCO2)c2nc3ccccc3nc21 (centres undefined)	MARV entry inh inconclusive, Pf growth 48h inconclusive
COc1ccc(CC(=O)NC(C)c2nnc(SCc3nc4ccccc4c(=O)[nH]3)n2C)cc1 (centres undefined)	none (no result: Pf growth 96h)
CC(C)(CO)NC(=O)c1ccc2nc(Cc3cccc(Cl)c3)oc2c1	Shiga toxin inh 25.7, CHX counter 26.1 (no result: MARV entry inh, LASV entry inh)
COc1ccc(/C=N/NC(=O)Nc2nonc2N)cc1	Shiga toxin inh 75, CHX counter 48
Cc1ccc2[nH]c(C)c(/C=C/c3cc[n+](C)cc3)c2c1	MARV entry inh 8.9µM, Pf growth 48h inconclusive, LASV entry inh 3.2µM
CC(C)C1Oc2ccccc2N(CC(=O)N(Cc2ccccn2)CC2CCCO2)C1=O (centres undefined)	none
NCc1c(O)ccc2ccccc12	Pf growth 96h inconclusive (no result: MARV entry inh, LASV entry inh)
COc1ccc(C)cc1NC(=O)CC(NC(C)=O)c1ccccc1 (centres undefined)	none (no result: MARV entry inh, LASV entry inh)
Cc1cc(-c2nnc(CCC(=O)N(C)Cc3ccsc3)o2)no1	CHX counter 21 (no result: MARV entry inh, LASV entry inh)
CC(C)Sc1nnc(-c2c[nH]c3ccccc23)n1C	Shiga toxin inh 121, CHX counter 50 (no result: MARV entry inh, Pf growth 48h, LASV entry inh)
CN(C)c1cccc(C(=O)NCCCSc2ccccc2)c1	Shiga toxin inh 47, CHX counter 37, MARV entry inh inconclusive
O=C(O)c1ccc(NC(=S)NC(NC(=O)c2ccco2)C(Cl)(Cl)Cl)cc1 (centres undefined)	none (no result: Pf growth 48h)
O=C(NCCc1ccccc1)NC1CCCCC1	Shiga toxin inh 52.2, CHX counter 38.7, LASV entry inh inconclusive
CCOC(=O)Cn1c(=O)c2c(nc(Br)n2Cc2ccccc2)n(C)c1=O	none (no result: Pf growth 96h, LASV entry inh)
Nc1c2c(nc3ccccc13)CCCC2	Pf growth 96h 8.49µM, MARV entry inh inconclusive, Pf growth 48h inconclusive, LASV entry inh inconclusive
O=C(O)CCCC/C=C(\c1ccccc1)c1cccnc1	Pf growth 96h 1.7µM (no result: Shiga toxin inh, CHX counter, MARV entry inh, LASV entry inh)
Nc1ncnc(Nc2cc(Cl)cc(Cl)c2)c1[N+](=O)[O-]	none
Cc1occc1C(=O)Nc1nn[nH]n1	none (no result: Pf growth 48h)
COCCNC(=O)c1nn2c(C(F)(F)F)cc(-c3ccccc3)nc2c1Cl	none (no result: MARV entry inh, LASV entry inh)

From PubChem BioAssay
